# Records with an inconclusive call do not appear. A call without a number means that no potency is given here. The source made the active and inactive calls. Calls come from the whole dose curve; as a rule, active = well fitted inhibition curve with a large enough effect; inconclusive = small, poorly fitted or top-dose-only effect; inactive = flat fitted curve, though single readings scatter. Bridge positions count the residues as written; N and C are the ends. Square brackets hold non-standard residues; d marks the D form. Peptide text beside a SMILES is read from it. * marks the point of attachment. Ileψ(thiazoline)Cys = CC[C@H](C)[C@H](N)C1=N[C@H](C(=O)*)CS1; d(aIle) = CC[C@H](C)[C@@H](N)C(=O)O; dOrn = NCCC[C@@H](N)C(=O)O
# Columns and labels:
# Test in all cases: qHTS profiling for inhibitors of Plasmodium falciparum proliferation (AID 504749); note: nearly all actives have a fitted effect of over 60% in size
# Details in all cases: P. falciparum in erythrocytes, SYBR Green DNA, 72 h; series mostly up to 12.8 µM
# [1] = system: 3D7
# Summary of the method: (§1)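 Three-day growth assay of blood-stage parasites in erythrocytes (0.3% parasitemia, 2.5% hematocrit) at 37 C, 5% CO2, quantified by SYBR Green DNA staining after overnight detergent lysis.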
# [2] = system: ATS189
# Summary of the method: as §1
# [3] = system: CP185
# Summary of the method: as §1
# [4] = system: CP191
# Summary of the method: as §1
# [5] = system: CP201
# Summary of the method: as §1
# [6] = system: CP217
# Summary of the method: as §1
# [7] = system: CP247
# Summary of the method: as §1
# [8] = system: CP250
# Summary of the method: as §1
# [9] = system: CP256
# Summary of the method: as §1
# [10] = system: CP269
# Summary of the method: as §1
# [11] = system: CP286
# Summary of the method: as §1
# [12] = system: CP291
# Summary of the method: as §1
# [13] = system: CP297
# Summary of the method: as §1
# [14] = system: CP315
# Summary of the method: as §1
# [15] = system: ECU
# Summary of the method: as §1
# [16] = system: ICS
# Summary of the method: as §1
# [17] = system: N140
# Summary of the method: as §1
# [18] = system: PC49
# Summary of the method: as §1
# [19] = system: SC27B
# Summary of the method: as §1
# [20] = system: TAB113
# Summary of the method: as §1
# Potency is the fitted concentration of half-maximal effect.
Compound,Potency [1],Potency [2],Potency [3],Potency [4],Potency [5],Potency [6],Potency [7],Potency [8],Potency [9],Potency [10],Potency [11],Potency [12],Potency [13],Potency [14],Potency [15],Potency [16],Potency [17],Potency [18],Potency [19],Potency [20]
NC[C@@H]1O[C@H](O[C@H]2[C@H](O)[C@H](O[C@@H]3O[C@H](CO)[C@@H](O)[C@H](N)[C@@H]3O)[C@@H](N)C[C@H]2N)[C@@H](O)[C@H](O)[C@@H]1O,inactive,inactive,inactive,inactive,inactive,inactive,inactive,inactive,inactive,inactive,inactive,inactive,inactive,inactive,inactive,inactive,inactive,inactive,inactive,inactive
CCCCC[C@H](O)/C=C\[C@@H]1[C@H](O)CC(=O)[C@@H]1CCCCCCC(=O)O,inactive,inactive,inactive,inactive,inactive,inactive,inactive,inactive,inactive,inactive,inactive,inactive,inactive,inactive,inactive,3.55 µM (active),inactive,inactive,inactive,inactive
NC[C@@H]1O[C@@H](O[C@H]2[C@H](O)[C@H](O[C@@H]3O[C@H](CO)[C@@H](O)[C@H](N)[C@@H]3O)[C@@H](N)C[C@H]2N)[C@H](N)C[C@@H]1O,inactive,inactive,inactive,inactive,inactive,inactive,inactive,inactive,inactive,inactive,inactive,inactive,inactive,inactive,inactive,inactive,inactive,inactive,inactive,inactive
C[C@H](CCC(=O)O)[C@H]1CC[C@@H]2[C@@H]3[C@@H](O)C[C@H]4C[C@@H](O)CC[C@@]4(C)[C@H]3CC[C@@]21C,inactive,inactive,inactive,inactive,inactive,inactive,inactive,inactive,inactive,inactive,inactive,inactive,inactive,inactive,inactive,inactive,inactive,inactive,,inactive
c1ccc2c(c1)CCC[C@@H]2C1=NCCN1,inactive,inactive,inactive,inactive,inactive,inactive,inactive,inactive,inactive,inactive,inactive,inactive,inactive,inactive,inactive,inactive,inactive,inactive,inactive,inactive
CO[C@@H]1C[C@H](O[C@H]2[C@@H](C)[C@H](O[C@@H]3O[C@@H](C)C[C@@H](N(C)C)[C@@H]3OC(C)=O)[C@H](C)C[C@]3(CO3)C(=O)[C@H](C)[C@H](OC(C)=O)[C@H](C)[C@H](C)OC(=O)[C@@H]2C)O[C@H](C)[C@@H]1OC(C)=O,inactive,inactive,inactive,inactive,inactive,inactive,inactive,inactive,inactive,inactive,inactive,inactive,inactive,inactive,inactive,inactive,inactive,inactive,inactive,inactive
CC[C@H](C)[C@H](N)C1=N[C@H](C(=O)N[C@@H](CC(C)C)C(=O)N[C@@H](CCC(=O)O)C(=O)N[C@@H](C(=O)N[C@H]2CCCCNC(=O)[C@@H](CC(N)=O)NC(=O)[C@@H](CC(=O)O)NC(=O)[C@@H](Cc3cnc[nH]3)NC(=O)[C@@H](Cc3ccccc3)NC(=O)[C@@H]([C@@H](C)CC)NC(=O)[C@@H](CCCN)NC2=O)[C@@H](C)CC)CS1 ({Ileψ(thiazoline)Cys}-LE[d(aIle)]K[dOrn][d(aIle)][dF][dH][dD][dN]; lactam 4-C),inactive,inactive,inactive,inactive,inactive,inactive,inactive,inactive,inactive,inactive,inactive,inactive,inactive,inactive,inactive,inactive,inactive,inactive,,inactive
CCN[C@@H]1C[C@H](N)[C@H](O[C@H]2OC(CN)=CC[C@H]2N)[C@@H](O)[C@H]1O[C@H]1OC[C@@](C)(O)[C@@H](NC)[C@@H]1O,inactive,inactive,inactive,inactive,inactive,inactive,inactive,inactive,inactive,inactive,inactive,inactive,inactive,inactive,inactive,inactive,inactive,inactive,inactive,inactive
C[C@H](O)Cn1cnc2c1c(=O)n(C)c(=O)n2C,inactive,inactive,inactive,inactive,inactive,inactive,inactive,inactive,inactive,inactive,inactive,inactive,inactive,inactive,inactive,inactive,inactive,inactive,inactive,inactive
COc1c(O[C@H]2O[C@@H](CO)[C@@H](O)[C@@H](O)[C@@H]2O)cc2c(c1OC)-c1ccc(SC)c(=O)cc1[C@H](NC(C)=O)CC2,inactive,inactive,inactive,inactive,inactive,inactive,inactive,inactive,inactive,inactive,inactive,inactive,inactive,inactive,inactive,inactive,inactive,inactive,inactive,inactive
C[C@@H]1C[C@H]2[C@@H]3C[C@H](F)C4=CC(=O)C=C[C@@]4(C)[C@]3(F)[C@H](O)C[C@]2(C)[C@@]1(O)C(=O)CO,inactive,inactive,inactive,inactive,inactive,inactive,inactive,inactive,inactive,inactive,inactive,inactive,inactive,inactive,inactive,inactive,inactive,inactive,inactive,inactive
COc1ccccc1OC[C@H](O)CO,inactive,inactive,inactive,inactive,inactive,inactive,inactive,inactive,inactive,inactive,inactive,inactive,inactive,inactive,inactive,inactive,inactive,inactive,inactive,inactive
NS(=O)(=O)c1cc2c(cc1Cl)N[C@@H](C(Cl)Cl)NS2(=O)=O,inactive,inactive,inactive,inactive,inactive,inactive,inactive,inactive,inactive,inactive,inactive,inactive,inactive,inactive,inactive,inactive,inactive,inactive,inactive,inactive
C[C@H](N[C@@H](C)COc1ccccc1)[C@H](O)c1ccc(O)cc1,inactive,inactive,inactive,inactive,inactive,inactive,inactive,inactive,inactive,inactive,inactive,inactive,,inactive,inactive,inactive,inactive,inactive,inactive,inactive
CO[C@]1(NC(=O)[C@H](C(=O)O)c2ccc(O)cc2)C(=O)N2C(C(=O)O)=C(CSc3nnnn3C)CO[C@H]21,inactive,inactive,inactive,inactive,inactive,inactive,inactive,inactive,inactive,inactive,inactive,inactive,inactive,,inactive,inactive,inactive,inactive,inactive,inactive
CCN[C@@H]1CN(CCCOC)S(=O)(=O)c2sc(S(N)(=O)=O)cc21,inactive,inactive,inactive,inactive,inactive,inactive,inactive,inactive,inactive,inactive,inactive,inactive,inactive,inactive,inactive,inactive,inactive,inactive,inactive,inactive
CO[C@H]1[C@@H](OC(N)=O)[C@H](O)[C@@H](Oc2ccc3c(O)c(NC(=O)c4ccc(O)c(CC=C(C)C)c4)c(=O)oc3c2C)OC1(C)C,inactive,inactive,inactive,inactive,inactive,inactive,inactive,inactive,inactive,inactive,inactive,inactive,,inactive,inactive,inactive,inactive,inactive,inactive,inactive
Cc1cccc(CN2CCN([C@@H](c3ccccc3)c3ccc(Cl)cc3)CC2)c1,,,,,inactive,,,,inactive,inactive,,inactive,inactive,inactive,,2.82 µM (active),,inactive,,
CN1CCO[C@H](c2ccccc2)c2ccccc2C1,inactive,,,inactive,inactive,inactive,,inactive,,inactive,inactive,inactive,inactive,inactive,inactive,inactive,,inactive,inactive,
Cc1cccc(C)c1NC(=O)[C@H](C)N,inactive,inactive,inactive,inactive,,inactive,inactive,inactive,inactive,,inactive,,5.1 µM (active),,inactive,inactive,inactive,inactive,inactive,inactive
CCOC(=O)O[C@@H](C)OC(=O)[C@@H]1N2C(=O)[C@@H](NC(=O)[C@@H](N)c3ccccc3)[C@H]2SC1(C)C,inactive,inactive,inactive,inactive,inactive,inactive,inactive,inactive,inactive,inactive,inactive,inactive,inactive,inactive,inactive,inactive,inactive,inactive,inactive,inactive
CCN(CCCCOC(=O)c1ccc(OC)c(OC)c1)[C@@H](C)Cc1ccc(OC)cc1,inactive,inactive,,,,inactive,inactive,inactive,inactive,,,inactive,inactive,inactive,inactive,,inactive,inactive,inactive,inactive
Cc1ccsc1/C=C\C1=NCCCN1C,inactive,inactive,inactive,inactive,inactive,inactive,inactive,inactive,inactive,inactive,inactive,inactive,inactive,inactive,inactive,inactive,inactive,inactive,inactive,inactive
CC[C@H](Cc1c(I)cc(I)c(N)c1I)C(=O)O,inactive,inactive,inactive,inactive,inactive,inactive,inactive,inactive,inactive,inactive,inactive,inactive,inactive,inactive,inactive,inactive,inactive,inactive,inactive,inactive
CCOC(=O)Oc1c(OC)cc(C(=O)O[C@H]2C[C@H]3CN4CCc5c([nH]c6cc(OC)ccc56)[C@@H]4C[C@H]3[C@@H](C(=O)OC)[C@@H]2OC)cc1OC,3.16 µM (active),,,,,,,,,,2.51 µM (active),,7.21 µM (active),,,2.82 µM (active),3.55 µM (active),,,3.98 µM (active)
C#C[C@]1(O)CC[C@@H]2[C@H]3CCC4=CCCC[C@@H]4[C@@H]3CC[C@@]21C,inactive,inactive,inactive,inactive,inactive,inactive,inactive,inactive,inactive,inactive,inactive,inactive,inactive,inactive,inactive,inactive,inactive,inactive,inactive,inactive
CCN(CC)CCOC(=O)[C@@H](Cc1cccc2ccccc12)C[C@@H]1CCCO1,inactive,inactive,inactive,inactive,inactive,inactive,inactive,inactive,inactive,inactive,inactive,inactive,inactive,inactive,inactive,inactive,inactive,inactive,inactive,inactive
CCN1CCC[C@@H](OC(=O)C(c2ccccc2)c2ccccc2)C1,inactive,,,inactive,inactive,inactive,inactive,inactive,,inactive,inactive,,inactive,inactive,inactive,,,,inactive,inactive
C[C@@H](CNC1CCCCC1)OC(=O)c1ccccc1,,3.16 µM (active),inactive,,inactive,,,,,,,,,inactive,,1.78 µM (active),,,3.55 µM (active),
Clc1ccc(CC[C@H](Cn2ccnc2)Sc2c(Cl)cccc2Cl)cc1,,,,,,3.55 µM (active),,,,,,5.73 µM (active),5.1 µM (active),,3.55 µM (active),1.41 µM (active),3.16 µM (active),,3.98 µM (active),3.55 µM (active)

# Source: PubChem BioAssay (NCATS)
